{"source": "the supplement of paper PMC3484114", "note": "± gives the standard deviation."}
{"test_system": "OVCAR-3-derived ovarian cancer stem-like cells (spheroids)", "experiment": "cell growth relative to untreated control; higher = more growth (less inhibition)", "conditions": "2.29 µM; 96 h", "in_short": "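After trypsin dissociation, OVCAR-3 spheroid-derived stem-like cells were placed in ultra-low attachment 96-well plates at 50,000 cells/mL in stem cell medium and preincubated for 24 h. Treatment at 2.29 uM followed for 96 h at 37°C, 5% CO2, with 4 replicate wells per compound. A 4 h TOX8 resazurin fluorescence read (ex 560/em 590 nm) gave viability, from which percent growth relative to untreated wells was derived after blank subtraction and Grubbs outlier removal.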", "units": {"cell growth": "%"}}
{"smiles": "CC[C@H](C)[C@@H]1NC(=O)[C@@H](NC(=O)c2c3nc4c(C(=O)N[C@@H]5C(=O)N[C@@H](C(C)C)C(=O)N6CCC[C@H]6C(=O)N(C)CC(=O)N(C)[C@@H](C(C)C)C(=O)O[C@@H]5C)ccc(C)c4oc-3c(C)c(=O)c2N)[C@@H](C)OC(=O)[C@H](C(C)C)N(C)C(=O)CN(C)C(=O)[C@@H]2CCCN2C1=O", "cell growth": "10.9 ± 3.5"}
{"smiles": "N#CC(NCc1cccc(CNC(C#N)c2ccccc2)c1)c1ccccc1", "note": "(stereo unspecified)", "cell growth": "93.3 ± 30"}
{"smiles": "CC1=C(N2CC2)C(=O)C(CO)=C(N2CC2)C1=O", "cell growth": "9 ± 3.5"}
{"smiles": "CO[C@H]1Nc2c(ccc(C)c2O)C(=O)N2C=C(/C=C/C(N)=O)C[C@@H]12", "cell growth": "12.8 ± 2.4"}
{"smiles": "N#Cc1cn([C@@H]2O[C@H](CO)[C@@H](O)[C@H]2O)c2ncnc(N)c12", "cell growth": "8.9 ± 3.4"}
{"smiles": "O=C1OC(c2ccccc2)=N/C1=C\\c1ccc(N(CCCl)CCCl)cc1", "cell growth": "64.5 ± 12"}
